Where “and” joins values, the source holds several entries; their conditions need not be identical. Equal entries are not always repeated. Results filed as inconclusive are left out. Unmarked numbers belong to inactive results. Calls of active or inactive are those of the source. The call rests on the fitted dose curve; in most records, active means well fitted inhibition curve with a large enough effect; inconclusive means small, poorly fitted or top-dose-only effect; inactive means no such curve, though single readings can be large or run the other way.
On the % scale 0 is the no-effect control and ±100 the full control effect; potency means the concentration at half of the fitted maximal effect.

A short description of the assay: Primary qHTS for inhibitors of nuclear receptor binding SET domain protein 2 (NSD2) in an RCH-ACV wild type WT cells (2C) (AID 1645877). Further: nearly all actives have a fitted effect of over 70% in size. Conditions: RCH-ACV (leukaemia line) NSD2 WT (2C) viability, CellTiter-Glo, 72 h; series mostly up to 44.9 µM; activity change, negative = cell killing: at the top concentration. Background: In qHTS, concentration-response curves come from the screen itself.
Take `CNC(=O)c1cc(Oc2ccc(NC(=O)Nc3cc(C(C)(C)C)nn3-c3ccc4ncccc4c3)c(F)c2)ccn1`: the Potency was 7.28 µM (active) and 5.25 µM (active).
As for `Nc1ncnc2c1c(-c1cnc3[nH]ccc3c1)nn2C1CCCC1`, the Potency was 365 nM (active) and 417 nM (active).
As for `CN(C)c1nc(Cc2ccc(NC(=O)c3ccc4ccccc4c3)cc2)nc(Cl)c1CC(=O)O`, the outcome was inactive.
`CN(c1ncccc1CNc1nc(Nc2ccc3c(c2)CC(=O)N3)ncc1C(F)(F)F)S(C)(=O)=O`: the Potency was 8.33 µM (active).
Still for that read-out and setting: the value for `COc1cc2c(Nc3ccc(NC(=O)c4ccccc4)cc3)ncnc2cc1OCCCN1CCOCC1` was 5.15 µM (active) and 934 nM (active).
With `C[C@@H](Oc1cc(-n2cnc3ccc(CN4CCN(C)CC4)cc32)sc1C(N)=O)c1ccccc1C(F)(F)F`, the Potency is 0.0417 µM (active).
Consider `Cc1cn2cc(C(=O)N(C)CCO)cc(N[C@@H]3CCOc4cccc(C)c43)c2n1`, for which the “activity change, negative = cell killing” value was 2.3%.
`C1Cc2[nH]nc(-c3nn[nH]n3)c2C1`: the compound was classed as inactive.
`Nc1nc(Nc2ccc(S(N)(=O)=O)cc2)nn1C(=O)c1c(F)cccc1F`: the Potency was 1.63 µM (active) and 1.86 µM (active).
Same read-out and setting: the value for `COc1ccc(F)c(F)c1C(=O)c1cnc(NC2CCN(S(C)(=O)=O)CC2)nc1N` was 325 nM (active) and 525 nM (active); that for `CCc1cc2c(cc1N1CCC(N3CCOCC3)CC1)C(C)(C)c1[nH]c3cc(C#N)ccc3c1C2=O` was 1.42 µM (active).
As to `CC[C@@H]1C(=O)N(C)c2cnc(Nc3ccc(C(=O)NC4CCC(N5CCN(CC6CC6)CC5)CC4)cc3OC)nc2N1C(C)C` (some centres not stated), the Potency is 36.5 nM (active) and 41.1 nM (active) and 37.2 nM (active).

(Values after PubChem BioAssay (NCATS).)
